Measured values: PubChem BioAssay AID588742 (Southern Research Specialized Biocontainment Screening …, 2011)
Among all 1,800 compounds or so, about 410 (23%) were called active. These entries were drawn from the full list. Results with a measured potency or affinity are listed apart. Unmarked numbers belong to inactive results. The rule behind the calls is not given here.

test: Vero cell cytotoxicity, cytotoxicity control for flavivirus capping enzyme inhibitors (AID 588742); conditions: Vero cells viability, cytotoxicity counter-screen; series mostly up to 40 µM; viability: at the top concentration

SMILES | viability
O=C(O)c1ccc(/C=N/Nc2ccc(S(=O)(=O)N3CCCC3)cc2[N+](=O)[O-])cc1 | 91.7%
O=[N+]([O-])c1cc2c(cc1C=Nc1ccccc1)OCO2 | 102%
O=C1ON=C(c2ccccc2)/C1=C/c1ccc(-c2ccccc2[N+](=O)[O-])o1 | 96.9% [at 20 µM]
Cc1ccc2nsnc2c1S(=O)(=O)N(CCO)Cc1cc2cc3c(cc2[nH]c1=O)OCCO3 | 102%
COc1cccc(/C=C2/C(=O)NN(c3ccc(F)cc3)C2=O)c1 | 90.1%
CCC(C)NC(=O)Cc1ccc(-c2ccccc2)cc1 (configuration not stated) | 91.8%
CC1=NN(c2nc(-c3ccc(Cl)cc3)cs2)C(=O)C1 | 87.3%
CCCC(=Nc1ccc(N)cc1)C1=C(O)C(C(=O)OC)C(C)(C)CC1=O (configuration not stated) | 101%
O=C1C(O)=C(O)C(=O)c2ccccc21 | 90.9%
COC(=O)c1ccc(-c2ccc(C(c3c(C)[nH][nH]c3=O)c3c(C)[nH][nH]c3=O)o2)cc1 | 94.6%
O=C(Nc1cccc(Oc2ccc(C(=O)O)c(C(=O)O)c2)c1)c1ccc(-c2ccccc2)cc1 | 106%
CC1CCC(C(C)C)C2=C1C(C#N)(C#N)C(C#N)(C#N)C(c1ccccc1)N2 (configuration not stated) | 87.7%
Cc1ccc(-c2nn(-c3ccccc3)cc2/C=C2\SC(=S)N(CC(=O)O)C2=O)cc1 | 82.5%
CC1(C)CC(=O)C(=Cc2cn(CCC#N)nc2-c2ccc(Cl)cc2)C(=O)C1 | 99.2%
O=C(Nc1ccc(Cl)cc1)C1c2cccc[n+]2CC(=O)N1Cc1ccc2c(c1)OCO2 (configuration not stated) | 96.9%
CCOc1cc(Br)cc(C(c2c(C(=O)O)[nH]c3ccccc23)c2c(C(=O)O)[nH]c3ccccc23)c1O | 98.4%
Cc1nn(-c2ccccc2)c2c1C(c1cccs1)C(C#N)=C(N)O2 (configuration not stated) | 93.6%
Cc1ccc(CCNC(=O)C2CCN(S(=O)(=O)N3CCCCC3)CC2)cc1 | 98.7%
O=[N+]([O-])c1ccccc1-c1ccc(C(=S)N2CCCC2)o1 | 85.2%
O=[N+]([O-])c1ccccc1-c1ccc(C(=S)N2CCCCC2)o1 | 86.6%
O=C1NN(c2ccccc2)C(=O)/C1=C/c1ccc(-c2ccc(Cl)c(C(=O)O)c2)o1 | 101%
O=C(O)c1ccc(Cn2cc(/C=C\[N+](=O)[O-])c3ccccc32)o1 | 87.8%
COc1cc(-c2cccs2)cc(=O)c2c(C)oc(C)c12 | 111%
CCOc1ccc(/C=C2\SC(=S)N(CCC(=O)Nc3ccccc3C(=O)O)C2=O)cc1 | 103%
Cc1oc(=O)c(NC(=O)c2ccccc2)cc1C(=O)c1ccccc1 | 89.3%
COc1ccc(C(=O)Nc2cc(C(=O)c3ccccc3)c(C)oc2=O)cc1 | 90.6%

SMILES | viability
Cc1ccc(C(=O)c2coc3c2C(=O)C(=O)c2ccccc2-3)cc1 | 87.2%
O=C(COc1cccc2ccccc12)Nc1cc(Cl)ccc1C(=O)O | 92.5%
O=C1Nc2ccc(F)cc2C12Nc1ccccc1-c1nnc(SCc3ccccc3F)nc1O2 (configuration not stated) | 95.3%
CC1=NOC(=O)/C1=C\c1ccc(-c2ccc(Br)cc2C(=O)O)o1 | 96.7%
CCOC(=O)c1c(-c2ccc(C)c(C)c2)csc1NC(=O)C1CC=CCC1C(=O)O (configuration not stated) | 99.5%
COC(=O)COc1ccc(C2Nc3c(Cl)ccc(C(=O)O)c3C3C=CCC32)cc1 (configuration not stated) | 95.6%
N#C/C(=C(/O)CSc1ccccc1C(=O)O)c1nc2ccccc2s1 | 96%
COc1ccc(CC(=O)NCc2ccc3c(c2)cc(C)n3C)cc1 | 106%
CC1=NN(c2nc(-c3ccc(F)cc3)cs2)C(=O)C1 | 96.5%
CCC(C(=O)O)N1C(=O)/C(=C/C(C)=C/c2ccccc2)SC1=S (configuration not stated) | 98.2%
CC(=O)Nc1ccc2nc(N)sc2c1 | 96.5%
COc1ccc(NCC(=O)N/N=C2\CCc3ccccc32)cc1 | 102%
CCOC(=O)c1c(N)sc2c1CCS(=O)(=O)C2 | 99.7%
CCOC(=O)c1c(N)sc(=S)c2c1CCC2 | 94.8%
CCCCC1=CC2=C(c3ccco3)C(=O)C(C)(OC(=O)c3ccc(OC)cc3)C(=O)C2=CN1C1CC1 (configuration not stated) | 90.4%
CC1=NOC(=O)/C1=C/c1ccc2c(c1)OCO2 | 99.9%
CC(=O)c1ccc(NC(=O)CSc2nnc(-c3ccco3)c(-c3ccco3)n2)cc1 | 88.2%
Nc1c(C(=O)O)sc2nc(-c3ccccc3)cc(-c3ccc(Cl)cc3)c12 | 108%
CCOC(=O)C1=C(O)/C(=C\c2ccc(CNC(=O)C(=O)Nc3ccccc3)o2)N=C1C | 105%
COc1c(OC(C)=O)ccc(/C=N\NC(=O)c2ccc(Br)cc2)c1[N+](=O)[O-] | 92.1%
O=C(O/N=C1\CCCCC1c1ccc([N+](=O)[O-])cc1[N+](=O)[O-])c1c(F)cccc1F (configuration not stated) | 98.9%
O=C(O)c1cc(/C=C/C(=O)c2cc(F)ccc2O)c2c(c1)COCO2 | 95%
Cc1cc(S(=O)(=O)ON2C(=O)c3ccccc3C2=O)ccc1F | 105%
Cc1cc(N2C(=O)C(O)=C(C(=O)c3ccco3)C2c2cccc(Oc3ccccc3)c2)no1 (configuration not stated) | 95.3%
CCCCC1=CC2=CC(=O)C(C)(OC(=O)CC)C(=O)C2=CN1Cc1ccc(OC)cc1 (configuration not stated) | 101%
O=C1C=CC2=C3c4cc(O)c(O)cc4CC3(O)COC2=C1O (configuration not stated) | 93.7%

SMILES | viability
CCOC(=O)C1(C)/C(=N/Nc2cccc(Cl)c2)C(=O)C(=O)N1c1ccccc1 (configuration not stated) | 99.2%
N=C1/C(=C\c2ccc(OC(=O)c3ccc(F)cc3)cc2)C(=O)N=C2SC(N3CCOCC3)=NN12 | 85.6%
O=C(CCN1C(=O)/C(=C/c2ccccc2Cl)SC1=S)Nc1ccccc1C(=O)O | 103%
O=C(N/N=C/C(Cl)=C/c1ccc([N+](=O)[O-])cc1)C(=O)Nc1ccccc1C(=O)O | 90.8%
O=C(O)CCCCCN1C(=O)C(O)=C(C(=O)/C=C/c2ccccc2)C1c1ccccc1[N+](=O)[O-] (configuration not stated) | 103%
Oc1cc(-n2cccn2)c(O)cc1-n1cccn1 | 106%
CC(=O)Nc1ccc(NC(=O)CC2Nc3cccc4cccc(c34)NC2=O)cc1 (configuration not stated) | 92.3%
COc1ccc(C2C=C(c3ccc(F)cc3)NC(=S)N2)cc1OC (configuration not stated) | 95.2%
COC(=O)CCC(=O)OC1(C)C(=O)C2=CN(c3ccccc3)C(c3ccc(OC)cc3)=CC2=C(Br)C1=O (configuration not stated) | 111%
O=c1[nH]c(/C=C/c2ccc(Cl)cc2Cl)c([N+](=O)[O-])c(=O)[nH]1 | 105%
CC1CCc2c(sc(N)c2C(N)=O)C1 (configuration not stated) | 100%
CN(C(=S)Nc1cccnc1)c1ccc(O)cc1 | 108%
Oc1ccc(NCc2ccc(OCc3ccccc3)cc2)cc1 | 102%
O=C1C=C(Nc2ccccc2C(=O)O)c2ccccc2C1=O | 93.8%
NC(=S)NNc1cccc2cccnc12 | 86.7%
CCC(C)c1ccc(NC(=O)Nc2cccnc2)cc1 (configuration not stated) | 92.2%
CCOc1ccc(Nc2ccc(N)c(S(=O)(=O)O)c2)cc1 | 104%
O=c1cccccc1NCc1ccccc1 | 104%
C#CCOc1c(/C=C\c2nc(O)c([N+](=O)[O-])c(=O)[nH]2)cc(Br)cc1OC | 99.6%
COC(=O)c1ccc(NC(=O)CCc2nnc3ccc(NCc4ccco4)nn23)cc1 | 88.7%
COc1ccc(OC)c(/C=C/c2c([N+](=O)[O-])c(=O)n(C)c(=O)n2C)c1 | 100%
CC1(OC(=O)CCc2ccccc2)C(=O)C=C2C=C(c3ccc(C#N)cc3)N(C3CCCC3)C=C2C1=O (configuration not stated) | 107%
O=C1/C(=C\c2ccc(-c3ccccc3[N+](=O)[O-])o2)C(c2ccccc2)=NN1c1ccccc1 | 86.9%
CCn1c(CSc2nnc3ccccn23)nc2cc(C(=O)O)ccc21 | 97.8%
O=C(O)C1=CC[C@@H](c2ccc(Cl)cc2)N(S(=O)(=O)c2ccc(Cl)cc2)[C@H]1c1cccc(Cl)c1 | 87.2%
COc1ccccc1CNC(=S)Nc1ccc(S(N)(=O)=O)cc1 | 92.7%

SMILES | viability
Cc1ccc(C)c(S(=O)(=O)ON2C(=O)c3ccccc3C2=O)c1 | 109%
Cc1ccc(Nc2ccc(N)cc2S(=O)(=O)O)cc1 | 85%
CCOC(=O)c1c(-c2cccc(C)c2)csc1NC(=O)C1CC=CCC1C(=O)O (configuration not stated) | 108%
Cc1ccc(C(=O)Nc2ccccc2C(=O)O)cc1S(=O)(=O)Nc1ccc(Br)cc1 | 101%
COC(=O)c1ccc(N2NC(=O)/C(=C/c3ccc(-c4ccc(Cl)c(C(=O)O)c4)o3)C2=O)cc1 | 93.8%
CC1(OC(=O)C2CCCC2)C(=O)C=C2C=C(c3ccsc3)N(CCc3ccccn3)C=C2C1=O (configuration not stated) | 97.4%
CSc1nsc2nc(=O)c(/C=C3\C=Nc4ccccc43)c(N)n12 | 89.2%
CC1=NN(Cc2ccccc2)C(=O)C1C(c1ccc(Cl)cc1)C(C#N)C#N (configuration not stated) | 82.8%
Cc1ccc(F)c(NC(=O)/C(C#N)=C(\O)c2ccc(C(C)(C)C)cc2)c1 | 94.3%
Cc1ccc(NC(=O)c2cccc(C(=O)Nc3ccc(C)cc3C(=O)O)c2)c(C(=O)O)c1 | 95.8%
Cn1c(=O)c2[nH]c(-c3ccccc3)c(O)c2n(C)c1=O | 105%
O=C(O)c1ccc2c(c1)C(=O)N(c1ccc(/C=C/C(=O)c3ccccc3)cc1)C2=O | 110%
O=C(O)COc1ccc(/C=C/C(=O)c2ccc(C3CCCCC3)cc2)cc1 | 90.6%
C#CCOc1c(Br)cc(/C=C2/C(=O)ON=C2C)cc1OC | 92.8%
CC(C(=O)Nc1ccc(O)cc1C(=O)O)N1C(=O)/C(=C\c2cccs2)SC1=S (configuration not stated) | 95.8%
O=C1CC2CCCN2C=C1I (configuration not stated) | 94.8%
c1cc2c(cc1CNc1ccc(N3CCOCC3)cc1)OCO2 | 101%
Cc1ccc(-c2cc(C(=O)O)c3cc(Br)ccc3n2)o1 | 92.2%
Cc1ccnc(NCc2ccccc2O)c1 | 101%
O=C1C(Cl)=C(N2CCCCC2)C(=O)N1c1ccccc1 | 94.3%
O=C1C(Cl)=C(N2CCCC2)C(=O)N1c1ccccc1F | 104%
CN1CCN(C2=C(Cl)C(=O)N(c3ccc(Cl)c(Cl)c3)C2=O)CC1 | 106%
Cc1ccc(N2C(=O)C(Cl)=C(N3CCN(C)CC3)C2=O)c(C)c1 | 102%
CCCCNC(=O)c1ccc2nc(-c3ccco3)c(-c3ccco3)nc2c1 | 96%
